Compound activity: PubChem, National Center for Advancing Translational Sciences (NCATS)
G9a block – inhibitors of human histone lysine methyltransferase G9a. 8.8% of 350,000 active. Q96KQ7. Potency, µM (highest dose often 102 µM), for the others: top-dose activity, negative = inhibition, most hits filed as inhibitors. G9a H3K9 monomethylation, AlphaScreen, 2 h. AID 504332; note: % is set by controls: 0 for no effect and ±100 for the full control effect; nearly all actives have a fitted effect of over 75% in size
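Signal arises when biotinylated H3K9 peptide, once monomethylated, bridges streptavidin donor and antibody-captured acceptor beads. Enzyme at 20 nM was preincubated 15 min with test compounds; peptide 500 nM and SAM 20 uM then reacted for 2 h.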
BAZ2B inh – inhibitors of human BAZ2B bromodomain; Q9UIF8; AlphaScreen BAZ2B-H3K14Ac peptide displacement; Potency, µM (highest dose often 114 µM), for the others: top-dose activity change, negative = inhibition, hits mostly inhibitors; 4.4% of 360,000 active; note: % is set by controls: 0 for no effect and ±100 for the full control effect; nearly all actives have a fitted effect of over 60% in size
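AlphaScreen luminescence quantifies BAZ2B engagement of H3K14Ac peptide; the protein and biotinylated peptide are both at 50 nM final, buffer PBS pH 7.4 with 0.01% Tween-20, all steps at room temperature.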
HP1b chromo inh – HP1-beta chromodomain-methylated histone interaction inhibition. AlphaScreen HP1-beta / biotin-H3K9me3 peptide binding. Potency, µM (highest dose often 114 µM), for the others: at the highest dose activity change, negative = inhibition, most hits filed as inhibitors. 0.56% of 390,000 active. AID 540317; note: nearly all actives have a fitted effect of over 70% in size
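HP1-beta protein (50 nM final) preincubated 30 min at room temperature with biotinylated H3(1-18)K9me3 peptide (50 nM) in PBS pH 7.4, 0.01% Tween-20, then compound added for 30 min. AlphaScreen streptavidin donor/nickel chelate acceptor beads (10 ug/mL final), 30 min dark, luminescence read.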
JMJD2A Tudor inh – blocks the human JMJD2A Tudor domain. O75164. AlphaScreen JMJD2A-Tudor / H3K4me3 peptide binding. Potency, µM (series often up to 114 µM), inactives show at the top dose activity change, negative = inhibition, hits mostly inhibitors. 4.4% of 390,000 active. AID 504339; note: % is set by controls: 0 for no effect and ±100 for the full control effect; nearly all actives have a fitted effect of over 50% in size
L3MBTL1 inh – inhibitors of human L3MBTL1. Q9Y468. AlphaScreen L3MBTL1–H3K9me1 peptide binding. Potency, µM (top dose mostly 57.1 µM), for inactives: at the top dose activity, negative = inhibition, hits mostly inhibitors. 0.66% of 230,000 active. AID 485360; note: % is set by controls: 0 for no effect and ±100 for the full control effect; nearly all actives have a fitted effect of over 60% in size
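AlphaScreen assay: L3MBTL1 (50 nM final) was preincubated 30 min at room temperature with biotinylated H3(1-15)K9me1 peptide (75 nM final), then 30 min with library compounds; streptavidin donor and nickel chelate acceptor beads (10 ug/mL final) added, 30 min dark.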
Active calls of the source: *; ? = inconclusive; . = no result given; [ ] = another dose, or the depositor's remark. Only some compounds are listed: those with a hit (about 11% of all), similar ones and a draw of the others. Calls come from the whole dose curve; as a rule, active = well fitted inhibition curve with a large enough effect; inconclusive = small, poorly fitted or top-dose-only effect; inactive = no such curve, though single readings can be large or run the other way. Potency is the fitted concentration of half-maximal effect.

SMILES	G9a block	BAZ2B inh	HP1b chromo inh	JMJD2A Tudor inh	L3MBTL1 inh
O=C(NCc1cccc(Br)c1)c1cnn(-c2ccc(F)cc2)c1-n1cccc1	0%[59 µM]	-4%	48%	7%	.
Cc1nn(CCc2n[nH]c(=S)n2-c2ccc(F)c(Cl)c2)c(C)c1[N+](=O)[O-]	?	-6%	9%	-23%	-1%
CCn1c(C)c(C)c2cc(C(=O)NCCCN3CCOCC3)ccc21	.	-33%	6%	?	.
S=c1[nH]nc(-c2cc(-c3ccccc3)n[nH]2)n1/N=C/c1cccs1	1.6µM*	-27%	10%	?	-17%
CCOc1cc(CNCc2cccs2)cc(Br)c1OC	-23%	8%	43%	8%	12%
CC1=C(C(=O)Nc2ccccc2)C(c2ccc(Cl)cc2)n2c(s/c(=C/c3cccc(OCC(=O)O)c3)c2=O)=N1 (centres undefined)	?	56µM*	?	?	?
CCCNC(=O)C/C(C)=N/NC(=O)C(=O)Nc1ccccn1	50µM*	-5%	73%	-4%	14%
CCN(CC)CCC=C(c1cccs1)c1cccs1	.	.	?	0.89µM*	.
COc1ccc(S(=O)(=O)N(C)C[C@H]2Oc3c(NC(=O)Nc4c(C)noc4C)cccc3C(=O)N([C@@H](C)CO)C[C@H]2C)cc1	.	.	29%	-13%	-1%
Nc1ncn([C@H]2O[C@@H](CO)[C@@H](O)[C@@H]2O)c(=O)n1	32%[21.5 µM]	.	.	.	.
O=C(NCCCN1CCCC1=O)c1cccs1	-4%[12.7 µM]	0%	12%	-10%	.
Cc1nc(N2CCCCC2)sc1C(=O)c1ccc(SCCO)c([N+](=O)[O-])c1	40µM*	40µM*	?	13µM*	.
CCc1ccc(NC(=O)C(=O)NCCc2sc(-c3ccc(C)cc3)nc2C)cc1	8%[59 µM]	5%	13%[57 µM]	-21%	.
O=C(NC(=S)NCc1ccncc1)c1ccccc1	.	-4%	22%	-10%	4%
CCN1CCN(C(=O)c2ccc(N3CC4CC(C3)c3cccc(=O)n3C4)c([N+](=O)[O-])c2)CC1 (centres undefined)	56µM*	-14%	18%	-18%	.
O=C(CCN1CCOCC1)NNC(=S)NC(=O)c1ccc(Br)cc1	7.9µM*	-37%	6%	?	0%
CC1(C)CC(=O)C/C(=N/Nc2nc3ccccc3s2)C1	50µM*	?	14%	?	-20%
Cn1cc(CCNC(=O)CC2C(=O)NCCN2CC(c2ccccc2)c2ccccc2)cn1 (centres undefined)	13µM*	-7%	57%	-35%	-2%
COC(=O)c1c(NC(=O)CCS(=O)(=O)c2ccccc2)sc2c1CCN(C)C2	?	-17%	27%	-14%	.
Nc1ccc(-c2nc3ccc(N)cc3o2)cc1	-12%	-22%	47%	-28%	.
CC(C)(C)N1C(=O)c2ccccc2NC(=O)N1Cc1ccccc1	-24%[59 µM]	-12%	37%	-1%	.
CNc1nc(-c2ccc3c(c2)CCN3C(=O)CC(C)(C)C)c(C)s1	-1%	10%	-13%	-33%	-20%
CCCCCOC(=O)CSc1n[nH]c(=O)[nH]c1=O	11%[12.7 µM]	-9%	16%	13%	.
O=C(c1cc(-n2cnnc2)ccc1Cl)N1CCN(c2nc(-c3ccccc3)cs2)CC1	6%	-2%	?	56µM*	6%
COc1ccc(NC(=O)c2cccs2)cc1	-10%[59 µM]	-2%	36%	-3%	0%
SMILES	G9a block	BAZ2B inh	HP1b chromo inh	JMJD2A Tudor inh	L3MBTL1 inh
Cc1cc(C(=O)OCC(=O)NC2CCCCC2C)c2ccccc2n1 (centres undefined)	.	.	41%	-4%	9%
COc1ccccc1OCCSc1nc2ccc([N+](=O)[O-])cc2s1	13µM*	?	?	?	-13%
S=c1[nH]nc(-c2cccnc2)n1Cc1ccccc1	1.3µM*	-5%	11%	8.9µM*	5%[11.4 µM]
Cc1cc(C)c(NC(=O)Cn2c(=O)n(Cc3ccc(C(=O)NCc4ccco4)cc3)c(=O)c3sccc32)c(C)c1	-9%[59 µM]	50µM*	63%	-4%	.
Cn1c(=O)oc2cc(S(=O)(=O)NCc3ccccn3)ccc21	13µM*	-39%	13%	-13%	.
Cc1oc(-c2ccccc2)nc1C(=O)O	.	-15%	23%	-7%	15%
CN1CCN(c2nc3cc(C(F)(F)F)ccc3n3cccc23)CC1	24µM*	.	-4%	?	.
COc1cccc(NC(=O)Cn2c(=O)n(Cc3ccc(C(=O)NCc4ccc5c(c4)OCO5)cc3)c(=O)c3ccccc32)c1	0%[59 µM]	1%	33%	-6%	.
CCCC1C2C(=O)N(c3ccccc3OC)C(=O)C2ON1c1ccccc1 (centres undefined)	8%[59 µM]	1%	78%	-5%	0%
Cc1sc(NC(=O)C2=COCCO2)nc1-c1ccc(F)cc1	79µM*	-7%	-7%	-8%	-4%
COc1cccc(C=NNc2nnc(NN=Cc3cccc(OC)c3OC)c3ccccc23)c1OC	.	.	?	35µM*	.
CCOC(=O)c1ccccc1NC(=O)c1cnc(N2CCOCC2)c2ccccc12	50%[59 µM]	13%	64%[57 µM]	54%	.
O=C(C1Cc2ccccc2CN1C(=O)c1ccccc1)N1CCN(c2ccccc2)CC1 (centres undefined)	.	71µM*	-29%	?	?
O=C(CSc1nc2ccccc2c(=O)n1Cc1ccco1)N1CCN(c2ccccc2)CC1	14µM*	?	?	-4%	-4%
Cn1c(NCCCCO)nc2c1c(=O)n(Cc1ccc(Cl)cc1)c(=O)n2C	8%[59 µM]	-18%	7%	-22%	.
O=C1C(=Cc2ccco2)CCCC1=Cc1ccco1	.	.	?	56µM*	.
COc1cc(NS(=O)(=O)c2cc3[nH]c(=O)[nH]c3cc2C)cc(OC)c1OC	15%[59 µM]	3%	18%[57 µM]	-17%	.
Cc1cccc(NC(=O)CSc2nc3c([nH]c4ccccc43)c(=O)n2-c2ccc(F)cc2)c1C	-7%[59 µM]	-1%	13%[57 µM]	5%	.
Cc1cc(C2=NNC(=NC3CCCCC3)SC2)c(C)n1-c1c(C)n(C)n(-c2ccccc2)c1=O	-25%[59 µM]	?	0%	-36%	-9%
COc1ccc(-c2csc(NC(=O)CS(=O)(=O)c3ccc(F)cc3)n2)cc1OC	?	-13%	5%	-35%	-6%
Cc1ccc2c(=O)cc(C(=O)Nc3c(C(=O)Nc4cccc(Cl)c4)oc4ccccc34)oc2c1	13%[59 µM]	0%	16%	-14%	.
COc1ccc(NC(=O)N(C)C[C@H]2Oc3ccc(NC(=O)NC4CCCCC4)cc3C(=O)N([C@H](C)CO)C[C@@H]2C)cc1	.	.	41%	-19%	4%
